# From ChEMBL document CHEMBL4513216, “Probing the Open Global Health Chemical Diversity Library for Multistage-Active Starting Points for Next-Generation Antimalarials” (ACS Infect Dis, 2020)
# Among all 69,000 compounds or so, about 8,600 (12%) showed an effect of 50% or more. The sample holds strong results, similar compounds and a random draw of the others, so the mix is not that of the screen.
# System: Plasmodium berghei
# Assay: Screen against P. berghei liver stage (PbLuc), transformed with Luciferase, at 10uM
# Type: functional, HepG2
# Conditions: tested at 10 uM
row,SMILES,INHIBITION
1,Cc1csc(C2(NC(=O)NCCN3CCOCC3)CCCC2)n1,64.5%
2,Cc1ccc(C2CSCCN2C(=O)c2cnsn2)o1 (configuration not stated),8.46%
3,O=C(NC1CC(=O)N(C2CC2)C1)c1ccc(Cl)s1 (configuration not stated),33.1%
4,O=C(NCCNc1cc(N2CCCC2)cnn1)Nc1ccccc1F,53.8%
5,Cc1ccc(C(=O)CN2C(=O)c3ccccc3CS2(=O)=O)c(C)c1,65.3%
6,Cc1ccc(C(C)C(=O)N2CCCN(Cc3cscn3)CC2)cc1 (configuration not stated),15.2%
7,Cc1cccc2nc(C(=O)N3CCCC[C@]4(C)NC(=O)CC[C@H]34)cn12,22%
8,c1coc(CN2C[C@@H]3OCCN(CC4CCCO4)[C@@H]3C2)c1 (some centres not stated),41.6%
9,CC(C)CCN1CCc2nc(N3CCOCC3)nc(NC(C)C)c2C1,70.2%
10,CCn1c(N)nc2cc(C(=O)NCc3cccc(C)c3C)cnc21,-25.7%
11,Cc1cc(N2CCCN(C(=O)Cc3csc(C)n3)CC2)ccn1,-13.2%
12,O=C(CCc1ccccc1F)NC1CCCN(c2ccccn2)C1 (configuration not stated),-40.55%
13,COCCN1CCCc2sc(C(=O)N3CCCN(C)CC3)nc21,5.36%
14,CN(CCNC(=O)Nc1ccn(C)n1)Cc1ccc(F)cc1,52.7%
15,COCCNC(=O)[C@H]1C[C@@H]2CCN(CCc3ccccc3)C[C@H]2O1,59%
16,CC(C)c1ncc(CN2CCC(O)(c3ccccc3F)CC2)cn1,33.04%
17,Cc1cc(CN(C)C(=O)CN2CC3(CCNCC3)OC2=O)no1,-20.7%
18,CC(C)(C)OC(=O)N[C@@H]1C[C@@H](O)CN(C(=O)c2ccc(F)cc2)C[C@H]1O,6.26%
19,Cc1ncc(C(=O)N2CCCN(Cc3ccccc3F)CC2)c(O)n1,34.9%
20,O=C(c1ccccc1)N1CC[C@H]2C[C@@H](c3nccs3)O[C@@H]2C1,-22.5%
21,Cc1ccc(N2CC[C@H]3O[C@@H](C(=O)NCc4ccco4)CC[C@H]32)nn1,21.6%
22,O=C(Nc1ccccc1N1CCOC1=O)N1CCSCC1,52.2%
23,CCc1noc(C2CCCCN2C(=O)c2cccnc2)n1 (configuration not stated),-8.9%

row,SMILES,INHIBITION
1,CC(C)Nc1nc2c(s1)C(=O)CN(C(=O)NCCc1ccccc1)C2,-7.79%
2,Cn1cccc1CN1CCC2(CC1)CCN(C(=O)c1cnccn1)CC2,39.5%
3,c1ccc(CCN2CCCC(c3ccnc4nccn34)C2)cc1 (configuration not stated),39.1%
4,Cc1sc2c(C3CCCN(S(C)(=O)=O)C3)nc(C)n2c1C (configuration not stated),-22.6%
5,CCc1nnsc1C(=O)NC1CCN(c2ccccn2)CC1,-7.9%
6,COCCN1C[C@@H]2CN(Cc3ccc(F)cc3)C[C@@H]2C1=O,0.112%
7,CN(C)C(=O)COc1ccccc1CNC1CCc2ncnn2C1 (configuration not stated),33.6%
8,CCCc1nc(NCCc2ccccc2)c2c(n1)c(C)nn2CC,43.7%
9,CC(C)c1cc(C(=O)NCCN2CCOCC2)nc(N2CCCC2)n1,51.6%
10,CN(C)C(=O)CN1CCCC(CCCc2ccccn2)(C(N)=O)C1 (configuration not stated),-50.2%
11,CC(C)CN1C[C@@H]2CN(c3cnccn3)C[C@@H]2C1=O,21.3%
12,c1ncn(CC2CCCN(Cc3nnc(C4CC4)o3)C2)n1 (configuration not stated),-0.74%
13,CN(C)C(=O)c1cc2c(s1)CCN(C(=O)CCCN1CCCCC1)C2,71.5%
14,O=C(CN(C1=NCCCC1)c1ccccc1)c1ccc2c(c1)OCCO2,33.3%
15,O=C(O)CCc1cc2n(n1)CCCN(C(=O)c1ccc3cc[nH]c3c1)C2,8.47%
16,CCNc1nc2cn(-c3ccc(Cl)cc3)c(=O)c-2c[nH]1,-64.5%
17,CNc1nc2cn(CCc3ccc(C)cc3)c(=O)c-2c[nH]1,3.52%
18,Cc1cnc(C(=O)N[C@H]2CN(CCS(C)(=O)=O)C[C@@H]2C2CC2)cn1,53.9%
19,CCCC(=O)NC(C)c1nnc2n1CCC2 (configuration not stated),3.73%
20,O=C(CN(C1=NCCCC1)c1ccccc1)c1ccc(OC(F)F)cc1,30.8%
21,CNC(=O)CN1CCO[C@H]2CN(C(=O)C3CC3)C[C@H]21,-8.85%
22,Cc1ccc2c(c1)CN(C(=O)c1cccs1)C(CN(C)C)CO2 (configuration not stated),-10.5%
23,COC(=O)CNC(=O)c1c(-n2cnnn2)sc2c1CCCC2,-5.59%

row,SMILES,INHIBITION
1,O=C(O)c1cc(S(=O)(=O)Nc2cccc3c2OCCO3)ccc1F,45.7%
2,Cc1nc[nH]c1C(=O)N1CCC2(CN(C)C(=O)O2)C1 (configuration not stated),-11.2%
3,CCOC(=O)C1=NOC(Cc2cc(OC)c3c(c2)OCO3)C1 (configuration not stated),60%
4,COc1ncccc1CNC(=O)NC1CCCOc2ccccc21 (configuration not stated),10%
5,c1cnnc(N2CCCC(NCc3ccncc3)C2)c1 (configuration not stated),30.8%
6,CN(C)c1cnnc(N2CCN(C(=O)CCC3CCCCC3)CC2)c1,76.7%
7,CCCN(CCn1c(=O)oc2ccccc21)CC1CC1,56.3%
8,CCCn1nccc1NC(=O)CN1CCc2c(nc(C3CC3)n2C)C1,5.7%
9,CCn1cc(-n2cc3nc(N)[nH]cc-3c2=O)cn1,-8.69%
10,CCN1CCN(C(=O)c2cc(-c3cccs3)cs2)CC1,-15.5%
11,CN(Cc1ccccc1CN1CCCC1)c1ncnc2[nH]ccc12,-42.1%
12,CCC1=N[C@@]2(CC[C@@H]3CN(C(=O)Nc4ccccc4)C[C@@H]32)C(=O)N1CC,8.67%
13,COCCNC(=O)c1ccc2ccc(N(C)CC3CC3)n2c1,26%
14,CCc1noc(CS(=O)(=O)Cc2nc(Cc3ccccc3)no2)n1,25.5%
15,CCN1C[C@H]2N(c3ncccn3)CCC[C@@]2(C(=O)NCC2CC2)C1,19.5%
16,CCC1(CO)CCCN(Cc2nccn2Cc2ccccc2)C1 (configuration not stated),-82.2%
17,Cc1cc(C(=O)N2CCCC(c3nccn3C)C2)cc(S(N)(=O)=O)c1C (configuration not stated),-2.98%
18,CN(Cc1cccnc1)Cc1cn2c(n1)CN(C1CCOCC1)CC2,4.57%
19,Cc1nc(C)n(CC2CCCN2CC(=O)NCCC2=CCCCC2)n1 (configuration not stated),77.7%
20,Cc1ncsc1-c1nnc(C2CCN(Cc3ccccc3)CC2)o1,27.8%
21,Cc1cc2n(n1)[C@@H](C(F)(F)F)C[C@@H](C1CCN(C(=O)C(C)C)CC1)N2,-26.2%
22,COc1ccccc1CN1C(=O)O[C@@H]2CN(CC3CC3)C[C@@H]21,-0.613%
23,Cc1csc(CCNC(=O)NC(C)Cn2cccn2)n1 (configuration not stated),-7.31%

row,SMILES,INHIBITION
1,CN1CCN(c2ccc3ccc(C(=O)N4CCCCO4)cn23)CC1,-12.4%
2,COc1ccc(Oc2ncccc2NC(=O)N2CCOCC2)cc1,55.5%
3,CNc1nc2c(s1)C(=O)CN(C(=O)NCCc1ccccc1)C2,23.4%
4,CC(C)COC1CC2(CCN(Cc3nccn3C)CC2)C1,31.6%
5,CC(C)N1C(=O)CC(N2CCN(c3ccc(F)cc3)CC2)C1=O (configuration not stated),14.3%
6,COCCN1C(=O)CO[C@H]2CN(S(=O)(=O)c3ccccc3)C[C@H]21,-6.3%
7,O=C(NCCSc1ccccc1)[C@H]1CNC[C@@H](C(=O)N2CCOCC2)C1,-1.09%
8,Cc1cc(C)nc(C2CCN(C(=O)CCn3ncc4ccccc43)C2)n1 (configuration not stated),9.93%
9,Cc1cc(CN2C[C@@H]3COC[C@]3(CN(C)C)C2)no1,18.8%
10,CCCOc1cccc(C(=O)Oc2cc(=O)n3cccc(C)c3n2)c1,22.6%
11,CN(C)C(C)(C)CNCc1c[nH]nc1-c1cc2ccccc2o1,36.9%
12,CCOc1ccc(Cl)c(C(=O)N2CCN(c3ncccn3)CC2)n1,1.78%
13,CCN(CC)c1ncc(CNC2CCc3nc(C)nn3C2)s1 (configuration not stated),4.22%
14,O=C(CCc1ccccc1)NCC1CCN(Cc2cccs2)CC1,51.9%
15,Cc1nc(NCC2CC2)nc2c1COCC21CCN(C(=O)C(C)(C)C)C1 (configuration not stated),49.7%
16,CCn1cncc1CN(Cc1ccc(OC)cc1OC)CC1CCCO1 (configuration not stated),41.2%
17,Cc1c(Cn2ccnc2-c2cc(CN(C)C)cs2)cnn1C,23.5%
18,COc1cnc(N2CC(N3CCOCC3)C2)nc1-c1ccnn1C,41%
19,CC(=O)N1C[C@H](NC(=O)c2csc(C(C)C)c2)[C@@H](C(C)C)C1,51.1%
20,O=C(CN1CCCC(Cn2cncn2)C1)Nc1cccnc1 (configuration not stated),-43.9%
21,COCCN1C(=O)C[C@H]2[C@H]1CCN2Cc1ccc(OC)cc1,16.5%
22,Cc1cc(C)n(CCCC(=O)N2CCc3ncc(Cl)cc3C2)n1,-50.2%
23,CN1C[C@@H]2CN(C(=O)NCc3cccc(F)c3)CCC[C@]2(C(=O)O)C1,-10.5%

row,SMILES,INHIBITION
1,O=C(c1c2c(N3CCCC3)ncnc2n2ccccc12)N1CCOCC1,36.2%
2,CN(C)c1ncc(-c2cncn2CCc2ccc3c(c2)OCCO3)cn1,-12.3%
3,Cn1cc(CN2CCC3(CCCN3Cc3cccnc3)CC2)cn1,29%
4,CCS(=O)(=O)N1CCCC2(COCCN(c3ccccn3)C2)C1 (configuration not stated),56.1%
5,CC(C)CN1CCc2[nH]cnc2C12CCN(C(=O)c1cnn(C)c1)CC2,51.8%
6,Cc1ccsc1C1CC(=O)Nc2c1cnn2C(C)C (configuration not stated),11.9%
7,Cc1nn(C2CCCC2)c2nc(C(C)(C)CN3CCN(C)CC3)[nH]c12,49.4%
8,CC(Cn1cccn1)C(=O)N1CCC(Nc2cccnn2)CC1 (configuration not stated),53.7%
9,CCc1nc(C2CCCN2C(=O)CCc2cscn2)no1 (configuration not stated),18.2%
10,CC(C)c1nnsc1CNC(=O)C1CCN(C(=O)C2CCCC2)CC1,41.6%
11,CC(C)C(NC(=O)NCCNc1cnccn1)c1cccs1 (configuration not stated),36.1%
12,CS(=O)(=O)CC(=O)N1C[C@H]2CCC[C@@]2(COCc2ccccn2)C1,25%
13,COCCN1C(=O)[C@@H]2CC[C@H]1CN(Cc1nnc(-c3ccccc3)o1)C2,-24.5%
14,COCCNC(=O)[C@@H]1CN(c2cc(OC)ncn2)C[C@H]2OCC[C@H]21,24.9%
15,COc1cccc(CN2CCC(c3nnc(-c4cnc(C)cn4)o3)C2)c1 (configuration not stated),29.3%
16,Cc1cccc(N2CC3(CCN(Cc4nccn4C)C3)CC2=O)c1 (configuration not stated),52%
17,O=C(c1ccccn1)N1C[C@H]2CC[C@@H](C1)N(C(=O)CCN1CCCC1)C2,50.3%
18,CC(C)N(Cc1ccccc1)Cc1nnsc1Cl,-37.8%
19,CCn1cnnc1CN(C)Cc1nc(-c2cc(OC)ccc2F)oc1C,50.4%
20,O=C(O)c1cc(S(=O)(=O)Nc2cccc3c2OCCO3)c(Cl)cc1F,81.7%
